{"source": "PubChem BioAssay (Tox21)", "note": "Unmarked numbers belong to inactive results. Inconclusive results are not listed. Active and inactive are the calls of the source. Calls follow the shape of the dose curve; as a rule, active = well fitted curve in the direction sought with a large enough effect in the repeat runs; inconclusive = weak or mixed curves; inactive = no such curve, though single readings can be large; an effect the other way counts as inactive or inconclusive. % is scaled to controls: 0 for no effect and ±100 for the full control effect.", "data": [{"experiment": "qHTS assay for small molecule disruptors of the mitochondrial membrane potential (AID 720635); also: potency is read from the fitted curve at half-maximal effect", "settings": "HepG2 mitochondrial membrane potential, Mito-MPS dye ratio; series mostly up to 83.2 µM; ratio activity, negative = MMP loss: at the top concentration", "summary_of_the_method": "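HepG2 cells exposed to compound 1 hr at 37C, then Mito-MPS dye 30 min. Ratio read of aggregate (540/590 nm) versus monomer (490/535 nm) fluorescence.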", "values": [{"smiles": "COc1cc([C@@H]2c3cc4c(cc3[C@@H](O)[C@H]3COC(=O)[C@H]23)OCO4)cc(OC)c1O", "Potency": "2.11 µM (active)"}, {"smiles": "CN1CC[C@@]23CCCC[C@@H]2[C@@H]1Cc1ccc(O)cc13", "ratio activity, negative = MMP loss": "-3.71%"}, {"smiles": "CNC(C)Cc1ccccc1", "note": "(centres undefined)", "ratio activity, negative = MMP loss": "7.08%"}, {"smiles": "CN[C@@H](C)Cc1ccccc1", "ratio activity, negative = MMP loss": "8.83%"}, {"smiles": "CCCCNC(C)(C)[P+](=O)O", "ratio activity, negative = MMP loss": "8.55%"}, {"smiles": "O=c1ccc2cc(O[C@@H]3O[C@H](CO)[C@@H](O)[C@H](O)[C@H]3O)c(O)cc2o1", "ratio activity, negative = MMP loss": "11.6% [at 39.1 µM]"}, {"smiles": "C/C=C(\\CC)C(=O)NC(N)=O", "ratio activity, negative = MMP loss": "4.25%"}, {"smiles": "N#CC(C#N)=Cc1cc(O)c(O)c(O)c1", "Potency": "5.96 µM (active)"}, {"smiles": "O=C(O)CCCO", "ratio activity, negative = MMP loss": "1.64% [at 95.3 µM]"}, {"smiles": "O=P1(N(CCCl)CCCl)NC(OO)CCO1", "note": "(centres undefined)", "ratio activity, negative = MMP loss": "-9.96%"}, {"smiles": "O=C1CN=C(c2ccccc2)c2cc(Cl)ccc2N1", "ratio activity, negative = MMP loss": "13%"}, {"smiles": "C[C@@H]1[C@@H]2Cc3ccc(O)cc3[C@@]1(C)CCN2CC1CC1", "ratio activity, negative = MMP loss": "12.7%"}, {"smiles": "C[C@@H]1[C@H]2Cc3ccc(O)cc3[C@]1(C)CCN2C", "ratio activity, negative = MMP loss": "11.4% [at 95.3 µM]"}, {"smiles": "CC(C)C[C@H]1C(=O)N2CCC[C@H]2[C@]2(O)O[C@](NC(=O)[C@@H]3C[C@@H]4c5cccc6[nH]cc(c56)C[C@H]4N(C)C3)(C(C)C)C(=O)N12", "ratio activity, negative = MMP loss": "-4.59%"}, {"smiles": "[H+].[H+].[Hg+2].[O-]B([O-])[O-].[c-]1ccccc1", "Potency": "13.9 µM (active)"}, {"smiles": "c1ccc2c(c1)Sc1ccccc1N2C[C@@H]1CN2CCC1CC2", "ratio activity, negative = MMP loss": "8.69%"}, {"smiles": "CC(N)Cc1ccc2c(c1)OCO2", "note": "(centres undefined)", "ratio activity, negative = MMP loss": "-9%"}, {"smiles": "C[C@]12CC[C@@H]3c4ccc(OC(=O)N(CCCl)CCCl)cc4CC[C@H]3[C@@H]1CC[C@@H]2OP(=O)(O)O", "Potency": "inactive"}]}, {"experiment": "qHTS assay to test for compound auto fluorescence at 590 nm (red) in HepG2 cells (AID 720674)", "settings": "HepG2 autofluorescence, red 540/590 nm, 1 h; series mostly up to 46 µM; fluorescence, relative to Rose Bengal: at the top concentration", "summary_of_the_method": "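HepG2 cells, 2,000 per well in MEM with 10% FBS, attached overnight at 37 C, then got 23 nL compound or DMSO. After 1 hr at 37 C, 5% CO2, red fluorescence was read at 540/590 nm against Rose Bengal sodium as reference.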", "values": [{"smiles": "CC(C)=CCN1CC[C@]2(C)c3cc(O)ccc3C[C@H]1[C@H]2C", "fluorescence, relative to Rose Bengal": "-0.519% [at 91.3 µM]"}, {"smiles": "CN[C@@]1(c2ccccc2Cl)CCCCC1=O", "fluorescence, relative to Rose Bengal": "-0.168%"}, {"smiles": "CCNC1(c2cccs2)CCCCC1=O", "note": "(centres undefined)", "fluorescence, relative to Rose Bengal": "0.221% [at 18.6 µM]"}, {"smiles": "CNC(C)CC1CCCCC1", "note": "(centres undefined)", "fluorescence, relative to Rose Bengal": "0.278%"}, {"smiles": "CCC1(c2ccccc2)C(=O)NC(=O)N(C)C1=O", "note": "(centres undefined)", "fluorescence, relative to Rose Bengal": "-0.684%"}, {"smiles": "COc1cc([C@@H]2c3cc4c(cc3[C@@H](O)[C@H]3COC(=O)[C@H]23)OCO4)cc(OC)c1O", "fluorescence, relative to Rose Bengal": "-0.488%"}, {"smiles": "CN1CC[C@@]23CCCC[C@@H]2[C@@H]1Cc1ccc(O)cc13", "fluorescence, relative to Rose Bengal": "-0.423%"}, {"smiles": "CNC(C)Cc1ccccc1", "note": "(centres undefined)", "fluorescence, relative to Rose Bengal": "-0.129% [at 91.3 µM]"}, {"smiles": "CCCCNC(C)(C)[P+](=O)O", "fluorescence, relative to Rose Bengal": "0.308%"}, {"smiles": "O=c1ccc2cc(O[C@@H]3O[C@H](CO)[C@@H](O)[C@H](O)[C@H]3O)c(O)cc2o1", "fluorescence, relative to Rose Bengal": "-0.0336% [at 18.6 µM]"}, {"smiles": "C/C=C(\\CC)C(=O)NC(N)=O", "fluorescence, relative to Rose Bengal": "0.404%"}, {"smiles": "C[C@]12CCC(=O)C[C@@H]1CC[C@@H]1[C@@H]2CC[C@@]2(C)[C@H]1CC[C@]2(C)O", "fluorescence, relative to Rose Bengal": "-0.623%"}, {"smiles": "Cc1nnc2n1-c1ccc(Cl)cc1C(c1ccccc1)=NC2", "fluorescence, relative to Rose Bengal": "-0.255%"}, {"smiles": "N#CC(C#N)=Cc1cc(O)c(O)c(O)c1", "fluorescence, relative to Rose Bengal": "0.276%"}, {"smiles": "O=C(O)CCCO", "fluorescence, relative to Rose Bengal": "0.322% [at 95.7 µM]"}, {"smiles": "Oc1ccc2c3c1O[C@H]1[C@@H](O)C=C[C@H]4[C@H](C2)NCC[C@@]341", "fluorescence, relative to Rose Bengal": "-0.472%"}, {"smiles": "O=P1(N(CCCl)CCCl)NC(OO)CCO1", "note": "(centres undefined)", "fluorescence, relative to Rose Bengal": "-0.777%"}, {"smiles": "COC(=O)[C@H]1[C@@H](OC(=O)c2ccccc2)C[C@@H]2CC[C@H]1N2C", "fluorescence, relative to Rose Bengal": "0.0125% [at 91.3 µM]"}, {"smiles": "O=C1CN=C(c2ccccc2)c2cc(Cl)ccc2N1", "fluorescence, relative to Rose Bengal": "-0.163%"}, {"smiles": "C=C[C@H]1CN2CC[C@H]1C[C@H]2[C@H](OC(=O)OCC)c1ccnc2ccc(OC)cc12", "fluorescence, relative to Rose Bengal": "0.381%"}, {"smiles": "CCc1cc(OC)c(C[C@@H](C)N)cc1OC", "fluorescence, relative to Rose Bengal": "-0.258% [at 95.7 µM]"}, {"smiles": "CC(C)[C@H]1C(=O)N2CCC[C@H]2[C@]2(O)O[C@](NC(=O)[C@@H]3C[C@@H]4c5cccc6[nH]cc(c56)C[C@H]4N(C)C3)(C(C)C)C(=O)N12", "fluorescence, relative to Rose Bengal": "0.292%"}, {"smiles": "C[C@]12CC[C@H]3[C@@H](CCC4=C(Cl)C(=O)CC[C@@]43C)[C@@H]1CC[C@@H]2O", "fluorescence, relative to Rose Bengal": "0.236%"}, {"smiles": "Clc1ccc(C(Cn2ccnc2)OCc2csc3c(Cl)cccc23)c(Cl)c1", "note": "(centres undefined)", "fluorescence, relative to Rose Bengal": "0.41% [at 18.6 µM]"}, {"smiles": "C[C@@H]1[C@H]2Cc3ccc(O)cc3[C@]1(C)CCN2C", "fluorescence, relative to Rose Bengal": "0.0445% [at 95.7 µM]"}, {"smiles": "CC(C)C[C@H]1C(=O)N2CCC[C@H]2[C@]2(O)O[C@](NC(=O)[C@@H]3C[C@@H]4c5cccc6[nH]cc(c56)C[C@H]4N(C)C3)(C(C)C)C(=O)N12", "fluorescence, relative to Rose Bengal": "0.0291%"}, {"smiles": "[H+].[H+].[Hg+2].[O-]B([O-])[O-].[c-]1ccccc1", "fluorescence, relative to Rose Bengal": "-0.103%"}, {"smiles": "C=CCC1([C@@H](C)CCC)C(=O)NC(=O)NC1=O", "fluorescence, relative to Rose Bengal": "-0.325% [at 91.3 µM]"}, {"smiles": "c1ccc2c(c1)Sc1ccccc1N2C[C@@H]1CN2CCC1CC2", "fluorescence, relative to Rose Bengal": "-0.0393%"}, {"smiles": "C[C@@H](Cc1ccccc1)NCCC(c1ccccc1)c1ccccc1", "fluorescence, relative to Rose Bengal": "-0.504% [at 18.6 µM]"}, {"smiles": "CC[C@H]1[C@@H]2C[C@H]3[C@@H]4N(C)c5ccccc5[C@]45C[C@@H](C2[C@H]5O)N3[C@@H]1O", "note": "(some centres undefined)", "fluorescence, relative to Rose Bengal": "0.581% [at 18.6 µM]"}]}]}
